Screen size: about 96,000 compounds; about 1,400 (1.5%) were called active.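 The calls were made as follows: active = activation factor of 2 or more for CYP2C9 at a 5 µM dose; inactive = the rest.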 The entries come from a sample that favours actives as a whole.

For the test, the target named is Cytochrome P450 2C9 (Homo sapiens) (UniProt P11712). Nature of the test: human CYP2C9 activators, primary screen, biochemical, luminescence (AID 1024).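 Also: 0 = sulfaphenazole-blocked wells and 1 = vehicle-only wells.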 Conditions: recombinant CYP2C9, luciferin-H conversion, at 5 µM, stronger effect = higher value, factor 1 = untreated enzyme, 0 = blocked.
Cytochrome P450 2C9 (Homo sapiens), sequence (P11712 whole entry, looked up): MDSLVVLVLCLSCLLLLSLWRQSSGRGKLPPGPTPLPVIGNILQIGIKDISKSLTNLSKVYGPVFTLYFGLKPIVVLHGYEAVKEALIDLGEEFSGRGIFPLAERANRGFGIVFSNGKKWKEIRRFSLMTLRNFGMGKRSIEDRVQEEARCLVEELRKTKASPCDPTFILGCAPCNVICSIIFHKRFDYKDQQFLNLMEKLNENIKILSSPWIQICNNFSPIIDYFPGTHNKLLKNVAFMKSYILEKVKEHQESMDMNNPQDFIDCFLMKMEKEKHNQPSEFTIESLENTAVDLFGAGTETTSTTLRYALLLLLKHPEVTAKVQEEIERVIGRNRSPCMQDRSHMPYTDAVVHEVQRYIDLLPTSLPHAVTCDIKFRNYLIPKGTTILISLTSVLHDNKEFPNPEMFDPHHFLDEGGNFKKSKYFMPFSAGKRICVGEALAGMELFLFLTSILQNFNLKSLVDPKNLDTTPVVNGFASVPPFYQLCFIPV
For the compound `O=c1c2ccccc2nc2n1C(CSCc1cccc(C(F)(F)F)c1)CS2` (stereo not given), the activation factor is 0.6 (inactive). To `O=S(=O)(c1cccs1)N1CCc2ccccc2C1` belongs 3.1 (active). To `COc1ccc(NC(=O)Nc2ccc3nsnc3c2)cc1` belongs 0.8 (inactive); to `COc1ccc(C2CC(=O)n3c(nc4ccccc43)S2)cc1OC` (stereo not given), 0.9 (inactive); to `CCOc1ccccc1C(=O)NCCCn1ccnc1`, 0.3 (inactive).

For the compound `CCOc1ccccc1NC(=O)CCN1CCN(S(=O)(=O)c2ccc(OC)cc2)CC1`, the activation factor is 0.6 (inactive). With `CSc1ccccc1NC(=O)c1cc(C2CC2)on1` the figure was 2.4 (active); with `O=C(Nc1ccc2sc3ccccc3c(=O)c2c1)c1ccccc1Cl`, 1.1 (inactive).

Take `O=C1c2ccccc2C(=O)N1Cc1cc(-c2ccccc2Cl)no1`: the activation factor was 2.3 (active). To `c1ccc(COc2ccccc2CNCc2cccnc2)cc1` belongs 1.1 (inactive). To `Cc1c(Nc2cc(N3CCCC(C)C3)c3nonc3c2[N+](=O)[O-])c(=O)n(-c2ccccc2)n1C` (stereo not given) belongs 0.6 (inactive); to `Cc1cc2cc3c(cc2nc1SCC(=O)Nc1c(C)cccc1C)CCC3`, 0.4 (inactive). Take `COc1ccc(-c2nc(-c3ccccc3)no2)c(OC)c1`: the activation factor was 1.1 (inactive).

As for `Cc1cc(NC(=O)Cn2nc(C(F)(F)F)c3c2CCCC3)no1`, the activation factor was 0.9 (inactive). To `COc1cc(C2C(C(=O)OCCC#N)=C(C)NC3=C2S(=O)(=O)c2ccccc23)cc(OC)c1OC` (stereo not given) belongs 0.5 (inactive); to `CCn1cc(C(=O)N/N=C(/C)c2ccc(F)cc2)c(=O)c2cc(F)c(N3CCCC3)cc21`, 0.9 (inactive); to `Cn1cc(CCC(=O)NCc2ccc3c(c2)OCO3)c2ccccc21`, 2.2 (active). To `O=C1c2ccccc2C(=O)N1CCCc1nc(-c2ccccc2)no1` belongs 0.8 (inactive); to `COc1ccc(S(=O)(=O)Nc2ccc(F)cc2)c(C)c1C`, 0.3 (inactive). To `O=C(c1ccc2c(c1)OCCO2)C1CCN(S(=O)(=O)c2cccc(F)c2)CC1` belongs 1.2 (inactive); to `O=C(COc1ccccc1)NCc1ccc2c(c1)OCO2`, 0.7 (inactive); to `COc1ccc(NC(=O)C2CCCN(S(=O)(=O)c3cccc4cccnc34)C2)cc1OC` (stereo not given), 1.2 (inactive). As for `Cc1nn(C)c(Oc2ccccc2)c1CCNS(=O)(=O)c1ccc(F)cc1`, the activation factor was 0.5 (inactive). To `O=C(CNS(=O)(=O)c1cccc(C(F)(F)F)c1)Nc1ccccc1F` belongs 1.2 (inactive); to `Cc1cc(C)c(S(=O)(=O)NCCCN2CCOCC2)cc1Br`, 2 (active); to `C=CCc1cccc2cc(C(=O)N3CCN(C(=O)OCC)CC3)c(=O)oc12`, 2.1 (active). To `COc1ccc(NC(=O)C2CCCN(S(=O)(=O)c3cccc4cccnc34)C2)cc1` (stereo not given) belongs 1.5 (inactive). As for `Cc1ccc(-c2nn(-c3ccccc3)cc2/C=N/NC(=O)c2ccc3c(c2)OCO3)cc1`, the activation factor is 0.2 (inactive). To `CCOc1ccccc1Nc1nnc(SCC(=O)Nc2cc(C)on2)s1` belongs 0.9 (inactive); to `CCC(=O)Nc1ccc(S(=O)(=O)NCC2CCCO2)cc1` (stereo not given), 1 (inactive). With `CCOc1ccc(NC(=O)C2CC(=O)N=C(N)S2)cc1` (stereo not given) the figure was 1 (inactive). To `Cc1ccc(C(=O)N/C(=C/c2ccco2)C(=O)NCCc2c[nH]c3ccccc23)cc1C` belongs 0.5 (inactive); to `O=C(CN1CCOCC1)Nc1cc(Cl)ccc1Cl`, 2.4 (active); to `COC(=O)c1sccc1NC(=O)c1csc2c1CCCC2`, 0.9 (inactive). As for `Cn1nc([N+](=O)[O-])nc1Sc1ccc(C(C)(C)C)cc1`, the activation factor was 0.9 (inactive). As to `CCc1cccc2c(C=C(C#N)C#N)cn(CC(=O)N3CCCCC3)c12`, the activation factor was 1 (inactive). With `O=C(COc1ccc(Br)cc1F)NC1CCN(Cc2ccccc2)CC1` the figure was 0.7 (inactive).

Turning to `CS(=O)(=O)N1CCN(C(=O)c2cc3ccccc3oc2=O)CC1`, the activation factor was 1 (inactive). Turning to `COc1ccc(/C=C(\NC(=O)c2ccc(OC)c(OC)c2)C(=O)NCCc2c[nH]c3ccccc23)cc1`, the activation factor is 0.6 (inactive). To `Cc1ccc(S(=O)(=O)NCCN2CCOCC2)cc1C` belongs 0.8 (inactive); to `COc1ccc(Cl)cc1NC(=O)c1oc(C)nc1C`, 2.7 (active). Take `Cc1nnsc1S(=O)(=O)Cc1ccccc1Cl`: the activation factor was 1 (inactive). With `CN1C2CCC1/C(=C\c1ccccc1Cl)C(=O)/C2=C\c1ccccc1Cl` the figure was 1.8 (inactive); with `CC1(C)CC(=O)C2=C(C1)N=C1SCCC(=O)N1C2c1ccc(C(F)(F)F)cc1` (stereo not given), 1.2 (inactive).

On to `CCN1CCN(c2ccc([N+](=O)[O-])cc2C(=O)c2ccc(Cl)cc2)CC1`, for which the activation factor was 1.6 (inactive). To `Cc1nc2ccc(NC(=O)C(F)(F)F)cc2o1` belongs 1 (inactive).

With `Cc1ccc(N2CCN(C3=NC(=O)/C(=C\c4cccs4)S3)CC2)cc1`, the activation factor was 2.3 (active). To `Cc1nc(C)c(C(=O)Nc2ccc(C)c(F)c2)o1` belongs 1 (inactive); to `CCOc1cc(N2CCOCC2)c(OCC)cc1NC(=O)COc1cccc2cccnc12`, 1 (inactive); to `COc1ccccc1CNS(=O)(=O)c1ccc(C)cc1`, 2.6 (active). To `COc1ccccc1N1CCN(C(=O)CSc2nnc(-c3ccoc3C)o2)CC1` belongs 0.7 (inactive); to `CCN(c1ccccc1)S(=O)(=O)c1ccc(NC(=O)C(C)(C)C)cc1`, 0.7 (inactive).

As to `COc1ccccc1CNC(=O)C1CCCN(S(=O)(=O)c2cccc3cccnc23)C1` (stereo not given), the activation factor is 2.9 (active). To `COc1ccc(NCc2nnc(SCc3ccccc3)n2-c2ccc(OC)cc2)cc1` belongs 0.4 (inactive); to `CCCCNCc1ccc(SC)cc1`, 1 (inactive); to `COc1ccc(C(=O)N2CCc3cc(OC)c(OC)cc3C2c2cccc([N+](=O)[O-])c2)cc1` (stereo not given), 0.4 (inactive). With `Nc1ccc(Oc2ccc(Cl)cc2)cc1` the figure was 0.8 (inactive); with `O=C(CN1CCOCC1)Nc1ccc(NC(=O)CN2CCOCC2)c(Cl)c1`, 1 (inactive); with `Cc1cccc(NC(=O)C2CCN(S(=O)(=O)c3cccc4cccnc34)CC2)c1`, 2.8 (active). With `COC(=O)c1ccc(NC(=O)c2ccco2)cc1` the figure was 0.8 (inactive); with `Cc1ccsc1/C=C1\SC(N2CCOCC2)=NC1=O`, 1.2 (inactive). Turning to `COc1ccc(NC(=O)c2cccc(NC(=O)c3ccco3)c2)c(OC)c1`, the activation factor was 1.5 (inactive).

Regarding `O=C(NCc1ccco1)C1CCCN(S(=O)(=O)c2ccccc2)C1` (stereo not given), the activation factor is 0.7 (inactive). With `COc1ccc(S(=O)(=O)Nc2ccc(S(=O)(=O)N3CCCCC3)cc2)cc1OC` the figure was 0.1 (inactive); with `Cc1ccc(S(=O)(=O)N(C)CC(=O)N2CCc3ccccc32)cc1`, 2.3 (active); with `Cc1nc2cc(NC(=O)CSc3nc4c(C)cccc4cc3C#N)ccc2s1`, 0.7 (inactive).

For `N#Cc1ccsc1NC(=O)CN1CCCCC1`, the activation factor is 1.2 (inactive). To `CN1OC(COC(=O)c2ccc(Cl)cc2)CC1c1ccccc1` (stereo not given) belongs 0.6 (inactive); to `COc1ccccc1C(=O)Nc1ccc(NC(=O)c2ccco2)c(C)c1`, 2.8 (active). Take `COc1ccccc1NC(=S)NC(=O)C(C)C`: the activation factor was 0.9 (inactive). Take `Cc1ccn(C(CC(=O)c2ccc(Br)cc2)C(=O)O)n1` (stereo not given): the activation factor is 2.1 (active). With `O=C(CNC(=O)OCc1ccccc1)Oc1cc2oc(=O)cc(-c3ccccc3)c2cc1Cl` the figure was 0.2 (inactive); with `CCOC(=O)N1CCN(C(=O)c2n[nH]c(=O)c3ccccc23)CC1`, 1 (inactive); with `CCOc1ccccc1NC(=O)Nc1cc(OC)ccc1OC`, 1 (inactive). For `O=C(/C=C/c1ccccc1)c1ccoc1`, the activation factor is 0.8 (inactive). `CCN(CC)Cc1csc2ccc(Br)cc12`: the activation factor was 1.1 (inactive). Take `Cc1nn(Cc2ccc(Cl)c(Cl)c2)c(C)c1NC(=O)c1cc(C2CC2)on1`: the activation factor is 0 (inactive).

Consider `CCOC(=O)c1sc2nc(SC)nc(-c3ccccc3)c2c1N`, for which the activation factor is 0.9 (inactive). Turning to `O=C(CN1CCOCC1)Nc1ccccc1`, the activation factor is 0.9 (inactive). With `O=S(=O)(NCCOc1cccc2cccnc12)c1ccc(F)cc1` the figure was 3.3 (active). To `CC(C)C(=O)Nc1cccc(C(=O)Nc2ccc3c(c2)OCO3)c1` belongs 0.4 (inactive); to `Cc1ccc(CNC(=O)c2ccccc2CCc2ccccc2)cc1`, 0.7 (inactive); to `COc1ccc(OC)c(/C=N/NC(=O)CSc2nnc(C)n2-c2ccccc2)c1`, 0.8 (inactive). `CCOc1cc(C)c(Cl)cc1S(=O)(=O)n1nnc2ccccc21`: the activation factor was 0.6 (inactive). With `O=c1c([N+](=O)[O-])cc(C(F)(F)F)cn1Cc1cccc(Cl)c1` the figure was 0.8 (inactive); with `Cc1cc(C)nc(NC(=O)C(C)N2C(=O)c3ccccc3C2=O)n1` (stereo not given), 1.2 (inactive). In the case of `O=C(Nc1nccs1)C1CCCN1S(=O)(=O)c1cccc2cccnc12` (stereo not given), the activation factor was 0.5 (inactive). To `CCOc1ccc(S(=O)(=O)Nc2ccc(S(=O)(=O)Nc3cc(OC)ccc3OC)cc2)cc1` belongs 0.2 (inactive); to `COc1ccccc1C(=O)Oc1ccc(N2C(=O)CCC2=O)cc1`, 2.1 (active); to `Cc1c(CCO)c(=O)[nH]n1C(=O)c1c(F)cccc1F`, 1 (inactive). Take `CCCOc1ccccc1C(=O)NCCCC(=O)O`: the activation factor was 1.1 (inactive). With `Cc1nc(C)c(C(=O)Nc2cccc(C)c2C)o1` the figure was 1 (inactive); with `Cn1c(=O)cc(OCCCC(=O)N2CCN(Cc3ccc4c(c3)OCO4)CC2)c2ccccc21`, 0.9 (inactive). To `COc1ccc(N(CC(=O)N/N=C/c2cccc3c2OCCO3)S(=O)(=O)c2ccc(NC(C)=O)cc2)cc1` belongs 0.2 (inactive); to `COc1ccc(Cl)cc1C(=O)NCc1cn(C)nc1C`, 1 (inactive); to `O=C(Nc1ccccc1C(F)(F)F)c1cc(-c2ccc(O)cc2)on1`, 3.3 (active).

Take `Cc1ccc(NC(=S)NC2CCCC2)cc1`: the activation factor was 0.7 (inactive). With `O=C(C(NS(=O)(=O)c1cccc2nsnc12)c1ccccc1)N1CCN(c2ccccc2)CC1` (stereo not given) the figure was 0 (inactive); with `COc1ccc(-c2noc(-c3cccc(OC)c3OC)n2)cc1OC`, 2 (active). With `COc1ccc(S(=O)(=O)N2CCCC(C(=O)N3CCN(C)CC3)C2)cc1C` (stereo not given) the figure was 1.2 (inactive); with `COC(=O)Cc1cc(=O)oc2c(C)c(O)ccc12`, 1.2 (inactive); with `Cc1ccc(N2CCN(/N=C/c3cccs3)CC2)cc1`, 1.1 (inactive). `COC(=O)c1c(C)c(C)nc(N)c1C#N`: the activation factor is 1.1 (inactive). With `COc1ccc(S(=O)(=O)N2CCCC2)c(C)c1C` the figure was 2.5 (active); with `CCOC(=O)C1(S(=O)(=O)c2ccc(Cl)cc2)CCN(Cc2ccccc2)CC1`, 0.8 (inactive).

The values are drawn from PubChem BioAssay AID1024 (Sanford-Burnham Center for Chemical Genomics, 2008).
